About 79,000 compounds went through this panel and 15% of them were active in at least one assay; those are over-represented in the sample as a whole. Activity calls are given as the source filed them. No stated cut-off is given here; in the data, active means growth inhibition above about 70%; inactive means the rest.
Legend:
[1] = NCI Yeast Anticancer Drug Screen. Data for the rad52 strain (AID 147);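 further: 0% = growth of vehicle-treated control cultures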; conditions: S. cerevisiae rad52 mutant growth inhibition, active compounds read high
How it was run: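 Here a repair-compromised yeast strain receives each compound; its growth is then quantified and normalised to vehicle-only controls.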

[2] = NCI Yeast Anticancer Drug Screen. Data for the wt1 strain (AID 149);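 further: 0% = growth of vehicle-treated wt1 cultures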; conditions: S. cerevisiae wt1 strain (SPY 50644) growth inhibition, active compounds read high
How it was run: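 wt1 strain grown with compound or vehicle; inhibition taken from the growth difference.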

[3] = NCI Yeast Anticancer Drug Screen. Data for the rad50EPP+ strain (AID 151);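 further: 0% = growth of vehicle-treated control cultures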; conditions: S. cerevisiae rad50 mutant strain, active compounds read high
How it was run: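 Read-out is yeast growth inhibition relative to vehicle; cells used were the rad50EPP+ strain.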

[4] = NCI Yeast Anticancer Drug Screen. Data for the mgt1 strain (AID 153); conditions: S. cerevisiae mgt1 mutant growth inhibition, active compounds read high
How it was run: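 Measured: inhibition of mgt1 yeast growth by compound, normalized to vehicle-treated cultures.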

[5] = NCI Yeast Anticancer Drug Screen. Data for the rad50 strain (AID 155);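 further: 0% = growth of vehicle-only cultures of the same strain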; conditions: S. cerevisiae rad50 strain growth inhibition, active compounds read high
How it was run: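 DNA repair mutant yeast, compound exposure, growth read-out; inhibition is taken relative to vehicle.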

[6] = NCI Yeast Anticancer Drug Screen. Data for the mec2-1 strain (AID 157); conditions: S. cerevisiae mec2-1 strain, active compounds read high
How it was run: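 Using mec2-1 yeast: add compound, measure growth, express inhibition versus vehicle-treated cultures.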

[7] = NCI Yeast Anticancer Drug Screen. Data for the sgs1 mgt1 strain (AID 161);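 further: 0% = growth of cultures given vehicle only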; conditions: S. cerevisiae sgs1 mgt1 strain, active compounds read high
How it was run: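 Yeast cells carrying a defined DNA-repair defect were exposed to test compounds. Growth inhibition was measured relative to vehicle-treated controls.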

[8] = NCI Yeast Anticancer Drug Screen. Data for the CLN2oe strain (AID 163);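 further: 0% = growth of vehicle-only control cultures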; conditions: S. cerevisiae CLN2oe strain, active compounds read high
How it was run: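 Whole-cell yeast growth assay. A strain engineered for altered cell-cycle control received compound, and inhibition relative to vehicle-treated cultures was recorded.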

[9] = NCI Yeast Anticancer Drug Screen. Data for the cln2 rad14 strain (AID 165);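 further: 0% = growth equal to vehicle treated cultures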; conditions: S. cerevisiae cln2 rad14 strain, active compounds read high
How it was run: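 Yeast strain cln2 rad14, bearing defects in cell cycle control and DNA repair, serves as the test system; values reflect growth inhibition compared with vehicle.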

[10] = NCI Yeast Anticancer Drug Screen. Data for the bub3 strain (AID 167); conditions: S. cerevisiae bub3 mutant strain, active compounds read high
How it was run: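 In this screen, a yeast mutant lacking normal mitotic checkpoint function is challenged with compound. Relative growth versus vehicle gives the inhibition value.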

[11] = NCI Yeast Anticancer Drug Screen. Data for the wt2 strain (AID 169);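 further: 0% = growth of vehicle-treated yeast cultures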; conditions: S. cerevisiae wt2 strain growth inhibition, active compounds read high
How it was run: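 Treated yeast vs. vehicle-treated yeast: growth inhibition determined.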

[12] = NCI Yeast Anticancer Drug Screen. Data for the mlh1 strain (AID 171);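 further: 0% = growth of vehicle-treated control cultures of the same strain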; conditions: S. cerevisiae mlh1 strain growth inhibition, active compounds read high
How it was run: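 A yeast strain with a defined genetic lesion serves as the test organism. Cultures receive compound or vehicle, and growth is measured.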

[13] = NCI Yeast Anticancer Drug Screen. Data for the sgs1 strain (AID 173);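 further: 0% = growth of vehicle-only control cultures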; conditions: S. cerevisiae sgs1 mutant, active compounds read high
How it was run: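 A genetically defined yeast mutant is incubated with the test compound, and its growth is compared to that of the same strain given vehicle.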

[14] = NCI Yeast Anticancer Drug Screen. Data for the mlh1 rad18 strain (AID 175); conditions: S. cerevisiae mlh1 rad18 strain growth inhibition, active compounds read high
How it was run: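 Steps: expose repair-defective yeast to compound; measure growth; express inhibition against vehicle-treated controls.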

[15] = NCI Yeast Anticancer Drug Screen. Data for the rad18 strain (AID 177); conditions: S. cerevisiae rad18 mutant growth inhibition, active compounds read high
How it was run: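 Measured value is growth inhibition of a yeast strain bearing a DNA repair alteration, referenced to vehicle-treated cells.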

[16] = at 5.0 µM (retest, dose inferred, filed as 0.5)
[17] = at 50.0 µM (retest, dose inferred, filed as 5.0)

Measured: growth inhibition

COC(=O)C(Cl)(Cl)N=Nc1c(Cl)cc(Cl)c(C)c1Cl
inactive: [1]; at 1.2 µM -14% | [2]; at 1.2 µM -12% | [2]; at 3.7 µM 52% | [3]; at 1.2 µM 12% | [4]; at 1.2 µM -50% | [4]; at 3.7 µM 20% | [5]; at 1.2 µM -34% | [5]; at 3.7 µM 46% | [5]; [16] 49% | [6]; at 1.2 µM -40% | [6]; at 3.7 µM 68% | [6]; [16] 54% | [7]; [16] 14% | [7]; [17] 69% | [8]; at 1.2 µM 36% | [8]; at 3.7 µM 22% | [9]; [16] 2% | [9]; [17] -66% | [10]; at 1.2 µM -32% | [10]; at 3.7 µM 11% | [10]; [16] 5% | [10]; [17] -28% | [11]; at 1.2 µM -3% | [12]; at 1.2 µM -34% | [12]; at 3.7 µM 6% | [13]; at 1.2 µM 10% | [14]; [16] 59% | [15]; at 1.2 µM 28%
active: [1]; at 3.7 µM 83% | [1]; at 11.0 µM 97% | [1]; at 33.0 µM 98% | [1]; at 100.0 µM 97% | [2]; at 11.0 µM 99% | [2]; at 33.0 µM 99% | [2]; at 100.0 µM 99% | [3]; at 3.7 µM 83% | [3]; at 11.0 µM 99% | [3]; at 33.0 µM 99% | [3]; at 100.0 µM 99% | [4]; at 11.0 µM 96% | [4]; at 33.0 µM 98% | [4]; at 100.0 µM 99% | [5]; at 11.0 µM 96% | [5]; at 33.0 µM 92% | [5]; [17] 99% | [5]; at 50.0 µM 92.5% | [5]; at 100.0 µM 96% | [6]; at 11.0 µM 97% | [6]; at 33.0 µM 98% | [6]; [17] 99% | [6]; at 50.0 µM 91.3% | [6]; at 100.0 µM 98% | [7]; at 50.0 µM 91.9% | [8]; at 11.0 µM 97% | [8]; at 33.0 µM 99% | [8]; at 100.0 µM 99% | [9]; at 50.0 µM 88.2% | [10]; at 11.0 µM 92% | [10]; at 33.0 µM 98% | [10]; at 50.0 µM 93.2% | [10]; at 100.0 µM 98% | [11]; at 3.7 µM 89% | [11]; at 11.0 µM 99% | [11]; at 33.0 µM 99% | [11]; at 100.0 µM 99% | [12]; at 11.0 µM 96% | [12]; at 33.0 µM 100% | [12]; at 100.0 µM 100% | [13]; at 3.7 µM 88% | [13]; at 11.0 µM 87% | [13]; at 33.0 µM 99% | [13]; at 100.0 µM 100% | [14]; [17] 99% | [14]; at 50.0 µM 93.2% | [15]; at 3.7 µM 87% | [15]; at 11.0 µM 96% | [15]; at 33.0 µM 98% | [15]; at 100.0 µM 99%

O=S(=O)(c1ccccc1)N1CN2CN(C1)CN(S(=O)(=O)c1ccccc1)C2
active: [6]; [17] 79%
inactive: [1]; at 1.2 µM -10% | [1]; at 3.7 µM -2% | [1]; at 11.0 µM -15% | [1]; at 33.0 µM -8% | [1]; at 100.0 µM -5% | [2]; at 1.2 µM -3% | [2]; at 3.7 µM 14% | [2]; at 11.0 µM 17% | [2]; at 33.0 µM 11% | [2]; at 100.0 µM 16% | [3]; at 1.2 µM -18% | [3]; at 3.7 µM -15% | [3]; at 11.0 µM -15% | [3]; at 33.0 µM -12% | [3]; at 100.0 µM -10% | [4]; at 1.2 µM 0% | [4]; at 3.7 µM 7% | [4]; at 11.0 µM 5% | [4]; at 33.0 µM 7% | [4]; at 100.0 µM 6% | [5]; at 1.2 µM -4% | [5]; at 3.7 µM -7% | [5]; [16] 24% | [5]; at 11.0 µM -10% | [5]; at 33.0 µM -12% | [5]; [17] 38% | [5]; at 50.0 µM -11.5% | [5]; at 100.0 µM -11% | [6]; at 1.2 µM -2% | [6]; at 3.7 µM -6% | [6]; [16] 26% | [6]; at 11.0 µM -19% | [6]; at 33.0 µM 0% | [6]; at 50.0 µM -28% | [6]; at 100.0 µM -10% | [7]; [16] -11% | [7]; [17] 4% | [7]; at 50.0 µM -5.55% | [8]; at 1.2 µM 1% | [8]; at 3.7 µM -4% | [8]; at 11.0 µM -6% | [8]; at 33.0 µM 13% | [8]; at 100.0 µM -7% | [9]; [16] 44% | [9]; [17] 52% | [9]; at 50.0 µM -16.4% | [10]; at 1.2 µM -13% | [10]; at 3.7 µM -16% | [10]; [16] 25% | [10]; at 11.0 µM -25% | [10]; at 33.0 µM 3% | [10]; [17] 31% | [10]; at 50.0 µM -29.2% | [10]; at 100.0 µM -21% | [11]; at 1.2 µM -9% | [11]; at 3.7 µM 9% | [11]; at 11.0 µM -14% | [11]; at 33.0 µM -5% | [11]; at 100.0 µM 5%

From PubChem BioAssay (NCI)
